# JMJD2A Tudor inh – inhibitors of human JMJD2A Tudor domain | AlphaScreen JMJD2A-Tudor / H3K4me3 peptide binding | AID 504339 | 390,000 compounds, 4.4% hits | O75164 | Potency, µM (highest dose often 114 µM), without a hit: at the highest dose activity change, negative = inhibition, actives largely listed as inhibitors; also: % is scaled to controls: 0 for no effect and ±100 for the full control effect; nearly all actives have a fitted effect of over 50% in size
# HP1b chromo inh – inhibitors of HP1-beta chromodomain binding to methylated histone tails; AlphaScreen HP1-beta / biotin-H3K9me3 peptide binding; Potency, µM (series often up to 114 µM), for inactives: top-dose activity change, negative = inhibition, usual class: inhibitors; 390,000 compounds, 0.56% hits; AID 540317; P83916; also: nearly all actives have a fitted effect of over 70% in size
# Target sequence (P83916 whole entry, looked up): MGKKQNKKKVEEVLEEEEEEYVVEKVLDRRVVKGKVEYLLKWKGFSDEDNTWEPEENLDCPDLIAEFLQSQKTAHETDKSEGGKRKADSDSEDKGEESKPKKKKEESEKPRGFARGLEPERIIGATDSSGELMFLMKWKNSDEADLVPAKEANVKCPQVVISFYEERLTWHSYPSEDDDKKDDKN
#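 AlphaScreen: HP1-beta (50 nM) preformed 30 min with biotin-H3(1-18)K9me3 peptide (50 nM) in PBS pH 7.4, 0.01% Tween-20. Compound added for 30 min at RT, then streptavidin donor/nickel chelate acceptor beads (10 ug/mL) for 30 min.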
# BAZ2B inh – blocks human BAZ2B; 360,000 compounds, 4.4% hits; AID 504333; Potency, µM (titrated, usually from 114 µM), for the others: top-dose activity change, negative = inhibition, most hits filed as inhibitors; AlphaScreen BAZ2B-H3K14Ac peptide displacement; also: % is scaled to controls: 0 for no effect and ±100 for the full control effect; nearly all actives have a fitted effect of over 60% in size
#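 Multi-concentration screen (max 110 uM) measuring displacement of acetylated histone H3 peptide from BAZ2B by AlphaScreen, using 50 nM protein, 50 nM peptide and 10 ug/mL streptavidin donor plus Ni-chelate acceptor beads.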
# G9a block – G9a (human) methyltransferase inhibition | G9a H3K9 monomethylation, AlphaScreen, 2 h | Potency, µM (series often up to 102 µM), for inactives: top-dose activity, negative = inhibition, most hits filed as inhibitors | 350,000 compounds, 8.8% hits | Q96KQ7; also: % is scaled to controls: 0 for no effect and ±100 for the full control effect; nearly all actives have a fitted effect of over 75% in size
# Target sequence (Q96KQ7 913-1193 limits assumed): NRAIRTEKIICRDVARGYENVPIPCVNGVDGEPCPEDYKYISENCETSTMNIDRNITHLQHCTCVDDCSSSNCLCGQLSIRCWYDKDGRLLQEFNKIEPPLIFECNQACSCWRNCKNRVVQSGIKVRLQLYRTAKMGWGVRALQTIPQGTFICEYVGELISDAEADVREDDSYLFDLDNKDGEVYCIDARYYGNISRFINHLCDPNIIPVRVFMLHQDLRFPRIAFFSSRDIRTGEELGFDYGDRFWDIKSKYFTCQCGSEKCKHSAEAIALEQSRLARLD
#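 G9a (20 nM) preincubated 15 min RT with compounds, then 500 nM biotinylated H3K9 peptide and 20 uM SAM added; 2 h RT reaction. Monomethyl-H3K9 product detected by AlphaScreen with anti-H3K9me1 antibody, streptavidin donor and anti-rabbit IgG acceptor beads.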
# PLK1 PBD inh – inhibitors of human PLK1 polo-box domain binding; P53350; Plk1 PBD binding of FITC phosphopeptide, fluorescence polarization; Potency, µM, inactives show max response, negative = inhibition, usual class: inhibitors; 360,000 compounds, 2.8% hits; also: series mostly up to about 57 µM; % is scaled to controls: 0 for no effect and ±100 for the full control effect; nearly all actives have a fitted effect of over 65% in size
# Sfp inh – blocks B. subtilis Sfp PPTase activity. Q9F4F7. Biochemical Sfp PPTase activity, qHTS. Potency, µM, inactives show largest response in the series, negative = inhibition, hits mostly inhibitors. 310,000 compounds, 3.5% hits. AID 1490;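 also: the enzyme is Sfp with the accession as filed and its product quenches rhodamine fluorescence; 0% = enzyme reaction without inhibitor and -100% = no enzyme wells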
#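 With Hepes-Na pH 7.6 buffer containing 10 mM MgCl2, Sfp (15 nM) modified BHQ-2-YbbR (12.5 uM) using rhodamine-CoA (5 uM). Two reads 30 minutes apart at 525/598 nm yielded each well's rate.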
# * = called active by the depositor; ? = inconclusive; nt = not tested or not shown; [ ] = dose if it differs, or a comment. Only some compounds are listed: those with a hit (about 12% of all), similar ones and a draw of the others. Calls follow the shape of the dose curve; as a rule, active = well fitted curve in the direction sought with a large enough effect; inconclusive = small, poorly fitted or top-dose-only effect, or another doubt; inactive = no such curve, though single readings can be large; an effect the other way counts as inactive or inconclusive. Potency is read from the fitted curve at half-maximal effect.
SMILES,JMJD2A Tudor inh,HP1b chromo inh,BAZ2B inh,G9a block,PLK1 PBD inh,Sfp inh
O=C(CNC(=O)c1ccco1)OCC(=O)c1ccc(Cl)cc1,-1.6%,33.5%,-26.8%,29.4%,-4.4%,15.5%
O=C(N/N=C\c1ccc(CNS(=O)(=O)c2ccccc2)o1)C(=O)Nc1ccc(F)cc1,-9.8%,24.3%,-4.4%,-8.4%,1.7%,2.7%
COc1ccc(N2CCN(CC(=O)Nc3cccc(S(=O)(=O)N4CCOCC4)c3)CC2)cc1,7.94µM*,-65.3%,35.5µM*,14.1µM*,-6.6%,-9.2%
N#Cc1ccccc1NC(=S)NC(=O)c1cccs1,-25.3%,-6.5%[57 µM],-13.0%,11.2µM*,8.44µM*,31.6µM*
COc1ccc(C(=O)NCc2ccc3[nH]c(C)cc3c2)cc1OC,-30.0%,23.8%,?,35.5µM*,-5.0%,-24.8%
O=C(OCCNc1ccc(C(F)(F)F)cc1[N+](=O)[O-])c1cc2ccccc2oc1=O,-19.3%,6.8%,-0.3%,1.9%,-0.7%,4.6%
O=C(Nc1ccccc1N1CCCC1)c1ccc(Cl)cc1Cl,-28.9%,24.3%,5.8%,-6.5%,-5.9%,9.2%
COc1cccc(-c2cnc3c(NC(C)=O)cc(-c4cccc(C(=O)NCCN(C)C)c4)cn23)c1,nt,nt,nt,nt,3.0%,nt
NC(=O)CC(NC(=O)Cc1ccc(Br)cc1)c1ccc(N2CCC(N3CCCCC3)CC2)c([N+](=O)[O-])c1 (centres undefined),-20.3%,25.3%,-34.0%,56.2µM*,-0.2%,13.7%
Fc1cccc(Cl)c1CNn1cn[nH]c1=S,50.1µM*,55.3%,-34.2%,8.91µM*,3.8%,-3.9%
Cn1ncc(Cl)c1C(=O)N1CCN(C23CC4CC(CC(C4)C2)C3)CC1,89.1µM*,3.9%,-8.2%,nt,-15.3%,12.6%
O=S1(=O)[C@H]2C[C@@H]3C=C[C@@]2(CN1Cc1cccc(F)c1)O3,-5.7%,9.7%,-3.5%,7.0%,-13.7%,11.3%
COc1ccc(N2CCN(c3oc(-c4ccco4)nc3C#N)CC2)cc1,31.6µM*,?,nt,25.1µM*,-2.9%,-5.4%
COC(=O)CCCC1=CC2=C(c3ccccc3)C(=O)C(C)(OC(=O)C3CCCC3)C(=O)C2=CO1 (centres undefined),nt,nt,nt,nt,nt,-5.4%
COc1ccc(C)cc1NC(=O)CCN1CC(C)OC(C)C1 (centres undefined),-17.0%,29.4%,-25.0%,?,3.2%,11.1%
Cc1cc(NC(=O)Cc2ccc(Br)cc2)no1,-12.4%,21.5%,-25.7%,12.0%,-0.4%,17.5%
Cc1noc(C)c1-c1cncnc1N(C)Cc1ccco1,nt,nt,nt,-26.0%[0.501 µM],nt,-27.1%
COc1cccc(CN2C(=O)N(c3ccc(C)cc3)C(=O)C2CC(=O)Nc2cc(OC)cc(OC)c2)c1 (centres undefined),-16.9%,29.5%,-18.8%,?,nt,nt
CN(C)c1ccc(/C=N/NC(=O)c2ccc3c(c2)OCCO3)cc1,-29.1%,-1.8%,-31.4%,-2.7%,-5.4%,14.4%
C=CCNC(=O)CSc1cc([N+](=O)[O-])cc(S(=O)(=O)Cc2ccccc2)c1,-23.6%,8.8%,-29.3%,?,?,?
N#CC1(N2CCN(C(=O)c3ccccc3)CC2)CCCCC1,-10.0%,31.4%,?,16.3%,-8.0%,23.2%
OCCC1CN(Cc2c(O)ccc3ccccc23)CCN1CCc1ccccc1 (centres undefined),?,-1.7%,-29.5%,2µM*,23.8µM*,1.6%
Nc1n[nH]c(N)c1N=Nc1ccc2c(c1)OCO2,?,-5.3%,39.8µM*,9.0%[59 µM],-6.2%,-8.1%
Cc1noc(C)c1S(=O)(=O)Nc1ccc(C(=O)Nc2ccc(Br)cc2)cc1,-25.0%,-8.4%,nt,-20.6%[59 µM],nt,nt
COc1ccc(/C=C2/SC(=O)NC2=O)cc1,-10.4%,34.6%,-34.5%,79.4µM*,-0.5%,2.6%
Cc1ccc(N(CC(=O)NCc2ccc(OC(C)C)cc2)S(=O)(=O)N(C)C)cc1,3.0%,23.5%,5.7%,8.2%[59 µM],nt,nt
COC(=O)CN1C(=O)[C@H]2[C@@H](c3ccc(C)o3)N3C(=O)CN(Cc4ccc(-c5ccccc5)cc4)C(=O)[C@@]3(C)[C@H]2C1=O,-19.7%,33.5%,-17.7%,39.8µM*,-16.2%,12.6µM*

# Assay outcomes: PubChem, National Center for Advancing Translational Sciences (NCATS)
